What all share (assay type): functional
Assay [1] has as its system Plasmodium falciparum. Kind of assay: GSK_TCMDC: Inhibition of Plasmodium falciparum 3D7 in whole red blood cells, using parasite LDH activity as an index of growth. Test compounds present at 2uM.
Assay [2] deals with Plasmodium falciparum. Kind of assay: GSK_TCMDC: Inhibition of Plasmodium falciparum Dd2 in whole red blood cells, using parasite LDH activity as an index of growth. Test compounds present at 2uM.
The next assay has as its system HepG2. Kind of assay: GSK_TCMDC: Percent inhibition of human HepG2 cell line. Test compounds present at 10uM.

As usually defined, the Inhibition is how much of the control response was suppressed. Read a high Inhibition as a response far below the control. In the case of `Fc1ccc2[nH]c(-c3ccc(-c4ccc(CNCc5cnn(-c6ccccc6)n5)cc4)cc3)nc2c1.O=C(O)C(F)(F)F`, the Inhibition amounted to 98% with Plasmodium falciparum [1], 47% in the assay on Plasmodium falciparum [2] and 41% with HepG2.
Consider `CC(CN1CCN(C)CC1)C(=O)Nc1ccc(-c2ccc(-c3nc4ccccc4[nH]3)cc2)cc1` (stereo not given), for which the values for the Inhibition with Plasmodium falciparum [1], with Plasmodium falciparum [2] and in the assay with HepG2 were 92%, 87% and 13%, respectively.
For `O=C(Nc1cccc(F)c1)c1ccc(C(=O)NC2CCN(CC3CCCCC3)C2)cc1.O=C(O)C(F)(F)F` (stereo not given), in that order: 96%, 15% and 16%.
As for `COc1ccc2c(=NN=CC=Cc3ccccc3)cc(C)[nH]c2c1`, the figures for the Inhibition in the assay with Plasmodium falciparum [1], with Plasmodium falciparum [2] and in the assay with HepG2 were 99%, 56% and 18%, respectively.
In the case of `CCCc1cc(OC)c(CC2c3cccc(O)c3CCN2C)cc1OC.Cl` (stereo not given), the Inhibition with Plasmodium falciparum [1] came out at 100%; in the assay with Plasmodium falciparum [2], 99%; in the assay on HepG2, 3%.
For `CC(C)(C)OC(=O)c1c(NC(=O)/C=C/c2ccc(O)c(O)c2)sc2c1CCCC2`, the Inhibition came out at 97% with Plasmodium falciparum [1], 77% with Plasmodium falciparum [2] and 4% in the assay with HepG2.
For `COc1cccc(OC2CCN(C(=O)c3cc(C(C)(C)C)nn3Cc3ccccc3)CC2)c1` the same measures were 100%, 98% and 3%.
For `N#Cc1ccc(CN2CCC(Oc3ccc(NC(=O)c4ccco4)cc3Cl)C2)cc1.O=C(O)C(F)(F)F` (stereo not given), in that order: 95%, 95% and 13%.
For `CCOC(=O)CC[C@@H](NC(=O)c1ccc(NCc2ccc3ccc4nc(C)[nH]c(=O)c4c3c2)cc1F)C(=O)N[C@@H](Cc1c[nH]c2ccccc12)C(=O)OCC`, in that order: 98%, 77% and 45%.
As for `COCCOc1cccc(CN2CCC(c3cc4nc(C)cc(C(F)(F)F)n4n3)C2)c1.O=C(O)CC(O)(CC(=O)O)C(=O)O` (stereo not given), the Inhibition with Plasmodium falciparum [1] was 85%; with Plasmodium falciparum [2], 74%; in the assay with HepG2, 25%.

The values are drawn from ChEMBL document CHEMBL1157539, “Thousands of chemical starting points for antimalarial lead identification” (Nature, 2010).
